Screens deposited in PubChem by several laboratories.
MITF TRPM1 inh – inhibitors of MITF-dependent TRPM1 promoter reporter, primary screen, cell-based, SK-MEL-5, single point, luciferase | SK-MEL-5 TRPM1 promoter luciferase, 24 h | inhibition, % at 12.5 µM | 0.83% of 330,000 active | AID 488899, 2010;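 active = mean inhibition across replicates of 60% or more, whatever share of single replicates reaches that level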
EWS-Fli inh – EWS/Fli-driven NR0B1 reporter inhibitors, primary screen, A673 cells, NR0B1 luciferase, luminescence, MLPCN library; viability-normalised; inhibition, % at 12.6 µM; 0.67% of 350,000 active; AID 651661, 2012;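 active = mean inhibition of at least 50% after viability correction, with every replicate also passing that limit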;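 note: firefly luciferase signal divided by Alamar Blue viability fluorescence both relative to DMSO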
ABHD5-PLIN5 inh – ABHD5-PLIN5 interaction inhibitors, primary screen, cell lysate, split luciferase complementation, luminescence | Perilipin-5 (Homo sapiens) + 1-acylglycerol-3-phosphate O-acyltransferase ABHD5 (Homo … | 0.78% of 360,000 active | inhibition, % at 4 µM | AID 602281, 2012 | Split G. princeps luciferase complementation, 4 h;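 active = inhibition above the mean inhibition across every tested compound plus 3 SD, cut at about 22% in these data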;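 note: 0% = DMSO only wells and the 100% control is not disclosed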
PAX8 inh HTS – inhibitors of PAX8-driven TPO luciferase reporter, primary screen, RMG-I cells, single concentration. SteadyGlo, 24 h. inhibition, % at 12.6 µM. 1.2% of 360,000 active. AID 652154, 2013;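 active = mean replicate inhibition at least 60% with every replicate also reaching 60%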;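 note: luciferase light reporting Pax8 driven TPO promoter activity; plate controls were median of neutral control wells for no effect and mitoxantrone controls for full effect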
Shn3 inh set2 – reduction of Shn3 3'UTR firefly luciferase signal, primary screen, Schnurri-3 inhibitor project, cell-based, Clone20 osteoblasts, set 2; 0.52% of 360,000 active; AID 588674, 2011; inhibition, % at 12.5 µM; Clone20 osteoblast Shn3 3'UTR firefly luciferase, 24 h;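 active = mean inhibition of at least 75% with every replicate also reaching 75%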;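 note: 0% = median of neutral control wells and 100% = pilot-screen positive control compound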
Peg3 prom inh – Peg3 promoter-driven luciferase inhibitors, primary screen, cell-based, HeLa, luciferase luminescence; AID 588405, 2011; HeLa PEG-Prom luciferase reporter, overnight; inhibition, % at 20 µM; 1.7% of 360,000 active;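 active = inhibition of at least 50% at 20 µM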
ABHD5-PLIN5 conf – ABHD5-PLIN5 interaction inhibitors, confirmation, biochemical, luminescence. shares compounds with ABHD5-PLIN5 inh. inhibition, % at 4 µM. 67% of 2,200 active. AID 651612, 2012; in the data active = inhibition above about 23%;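 note: 0% = DMSO vehicle wells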
HNF4 split-luc – HNF4 dimerization inhibitors, counter-screen for ABHD5-PLIN5 interaction inhibitor project, biochemical, split-luciferase complementation, luminescence. AID 651674, 2012. 77% of 2,200 active. shares compounds with ABHD5-PLIN5 inh. inhibition, % at 4 µM;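 active = mean inhibition across replicate wells exceeding the computed hit threshold, cut at about 13% in these data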;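 note: light from luciferase halves that rejoin when HNF4 fusion proteins dimerize; 0% = DMSO only wells and the 100% control is not given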
Target sequence (P41235 whole entry, looked up, the tested form may be a part): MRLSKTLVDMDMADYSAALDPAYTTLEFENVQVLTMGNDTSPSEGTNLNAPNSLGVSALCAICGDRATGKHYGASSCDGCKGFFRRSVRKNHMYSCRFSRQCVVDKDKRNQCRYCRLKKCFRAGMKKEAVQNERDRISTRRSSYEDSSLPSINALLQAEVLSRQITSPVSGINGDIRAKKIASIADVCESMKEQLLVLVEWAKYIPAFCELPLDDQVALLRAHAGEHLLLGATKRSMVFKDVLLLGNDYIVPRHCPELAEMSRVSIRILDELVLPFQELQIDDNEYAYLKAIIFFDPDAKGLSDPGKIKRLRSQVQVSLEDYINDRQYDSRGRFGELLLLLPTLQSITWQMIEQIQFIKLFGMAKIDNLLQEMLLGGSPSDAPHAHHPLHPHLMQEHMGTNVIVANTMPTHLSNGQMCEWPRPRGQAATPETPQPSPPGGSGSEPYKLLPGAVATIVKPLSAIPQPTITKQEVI
An asterisk follows results filed as active; · = no result given. Rows were chosen to be rich in hits. Some 3% of all compounds tested hit in one or more screens of this group.

SMILES	MITF TRPM1 inh	EWS-Fli inh	ABHD5-PLIN5 inh	PAX8 inh HTS	Shn3 inh set2	Peg3 prom inh	ABHD5-PLIN5 conf	HNF4 split-luc
CC(=O)NS(=O)(=O)c1ccc(NC(=O)/C=C/c2ccc(C)o2)cc1	-5	2	28*	5	-6	6	50*	62*
COc1cccc(/C=C2\SC(=S)N(CCCC(=O)Nc3cc(C)on3)C2=O)c1	-9	49	13	·	20	27	·	·
C[C@H](CO)N1C[C@H](C)[C@H](CN(C)C(=O)Nc2ccc(C(F)(F)F)cc2)OCc2cn(nn2)CCCC1=O	·	5	·	8	·	·	·	·
O=C(C=C=Nc1ccccc1)C(=O)N=C=Cc1ccccc1	82*	7	73*	80*	-3	102*	96*	99*
C=CCn1c(SCC(=O)NCC2CCCO2)nc2scc(-c3ccco3)c2c1=O (stereo not given)	-10	·	34*	·	-3	-2	34*	82*
O=C(C=Cc1cccs1)c1ccc(Cl)s1	-26	-22	24*	-30	5	-12	60*	40*
O=C(CCCN1C(=O)S/C(=C/C=C/c2ccccc2)C1=O)Nc1ccc(C(=O)O)cc1	-15	·	28*	-19	-62	-20	17	12
COc1cccc(C(=O)Nc2sc3c(c2C(=O)O)CCCC3)c1	-10	-207	1	-12	12	-129	·	·
Cc1sc(C(C2C(=O)CC(C)(C)CC2=O)C2C(=O)CC(C)(C)CC2=O)cc1[N+](=O)[O-]	-4	7	56*	0	-22	2	92*	89*
c1cc2c(cc1C1CCCCC1)c1c3n2CCCNC3CCC1 (stereo not given)	99*	·	27*	·	-2	104*	13	0
COc1cc(C)cc(C(=O)C=Cc2ccccc2)c1O	-28	-5	64*	-3	15	-23	95*	75*
CC(C)(C)NC(=O)C(c1cc2ccccc2o1)n1c(=O)c(-c2ccco2)nc2ccccc21 (stereo not given)	·	-76	79*	-66	·	·	84*	16*
Cc1cc2nc(-c3cccc(Br)c3)c(Cc3ccccc3)n2c(C)c1Br	·	-10	28*	37	2	-30	32*	17*
CNC[C@@H]1OCCCC[C@@H](C)Oc2ccc(NS(=O)(=O)c3ccccc3)cc2C(=O)N([C@H](C)CO)C[C@@H]1C	·	-2	·	-22	·	·	·	·
CCN1[C@@H]2Cn3c(ccc(/C=C/c4ccccc4)c3=O)[C@H]1[C@@H](C(=O)NC1Cc3ccccc3C1)[C@@H]2CO	·	-13	·	15	·	·	·	·
CCOC(=O)c1c(-c2ccc(C)o2)csc1NC(=O)CSc1nnnn1-c1ccccc1	10	·	40*	·	39	17	23*	62*
CC[C@@H](C)[C@@H]1CN([C@@H](C)CN2CCC[C@H]2CN2C(N)=NC[C@@H]2Cc2ccccc2)C(=N)N1CCCC1CCCC1	2	9	29*	43	44	1	11	-1
O=C(CC(F)(F)F)N1C[C@@H]2[C@H](c3ccccc31)[C@@H](CO)N2C(=O)C1CCOCC1	·	-5	·	-5	·	·	·	·
Cc1cc(C)cc(NC(=O)/C=C/c2ccc([N+](=O)[O-])s2)c1	11	26	0	-5	-17	-23	·	·
Cc1ccc(-n2nc(-c3ccco3)cc2C(=O)O)c(C)c1	9	4	31*	15	-11	6	23*	27*
OC[C@H]1CC[C@@H]2O[C@H](CCc3ccc(-c4ccccc4)cc3)[C@@H](n3cc(C4CC4)nn3)C[C@@H]2O1	·	3	·	-21	·	·	·	·
C=C1C(=O)O[C@H]2C[C@]3(C)C([C@@H](OC(=O)/C(C)=C/C)[C@H]12)[C@](C)(O)CC[C@H]3O (stereo not given in full)	-2	-24	12	53	19	18	·	·
